Measured values taken from PubChem BioAssay AID1159580 (chemical genetic matrix, 2015).
In all, about 5,500 compounds went through this assay and about 2,000 (36%) were called active. Inconclusive results (about 18%) are left out. Rule as the data show it: active = normalized growth mostly below about 0.91 (no sharp cut-off); inconclusive = no clear call, values can overlap the other calls; inactive = mostly above about 0.92. The list shows a part of the results.

Assay: chemical genetic growth profiling, strain panel (AID 1159580);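 also: tested at 20 µM; growth read once vehicle control cultures reached saturation at 30 °C; 1 = growth at the plate median or of vehicle wells; lower values mean less growth of the strain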
Conditions: growth OD

Measured: normalized growth

O=[N+]([O-])O[C@H]1CO[C@H]2[C@@H]1OC[C@H]2O[N+](=O)[O-]
inactive: S. cerevisiae deletion strains, locus YJR043C, strain POL32, hits give low values 1.02 | S. cerevisiae deletion strains, locus YJR066W, strain TOR1, hits give low values 0.946 | S. cerevisiae deletion strains, locus YKL009W, strain mrt4, hits give low values 1.03 | S. cerevisiae deletion strains, locus YKL068W, hits give low values 1.01 | S. cerevisiae deletion strains, locus YKL085W, strain MDH1 (second series), hits give low values 1.01 | S. cerevisiae deletion strains, locus YKL085W, strain MDH1, hits give low values 1.01 | S. cerevisiae deletion strains, locus YKL160W, strain elf1, hits give low values 0.98 | S. cerevisiae deletion strains, locus YKL190W, strain CNB1, hits give low values 1.02 | S. cerevisiae deletion strains, locus YKR001C, strain vps1, hits give low values 1.02 | S. cerevisiae deletion strains, locus YKR026C, strain gcn3, hits give low values 0.993 | S. cerevisiae deletion strains, locus YKR091W, strain srl3, hits give low values 0.993 | S. cerevisiae deletion strains, locus YLL001W, strain dnm1, hits give low values 0.971 | S. cerevisiae deletion strains, locus YLL026W, hits give low values 1 | S. cerevisiae deletion strains, locus YLL041C, strain sdh2, hits give low values 0.998 | S. cerevisiae deletion strains, locus YLR027C, strain aat2, hits give low values 1.01 | S. cerevisiae deletion strains, locus YLR039C, strain RIC1, hits give low values 1.05 | S. cerevisiae deletion strains, locus YLR058C, strain SHM2, hits give low values 1.01 | S. cerevisiae deletion strains, locus YLR102C, strain apc9, hits give low values 1.01 | S. cerevisiae deletion strains, locus YLR113W, strain HOG1, hits give low values 0.926 | S. cerevisiae deletion strains, locus YLR221C, strain rsa3, hits give low values 0.995 | S. cerevisiae deletion strains, locus YLR258W, strain gsy2, hits give low values 0.995 | S. cerevisiae deletion strains, locus YLR262C, strain YPT6 (second series), hits give low values 1 | S. cerevisiae deletion strains, locus YLR262C, strain YPT6, hits give low values 1.02 | S. cerevisiae deletion strains, locus YLR268W, strain sec22, hits give low values 1.04 | S. cerevisiae deletion strains, locus YLR320W, strain mms22, hits give low values 0.979 | S. cerevisiae deletion strains, locus YLR330W, strain CHS5, hits give low values 1.01 | S. cerevisiae deletion strains, locus YLR342W, strain FKS1 (second series), hits give low values 1.04 | S. cerevisiae deletion strains, locus YLR342W, strain FKS1, hits give low values 0.995 | S. cerevisiae deletion strains, locus YLR357W, strain rsc2, hits give low values 0.983 | S. cerevisiae deletion strains, locus YLR370C, strain arc18, hits give low values 0.992 | S. cerevisiae deletion strains, locus YLR371W, strain rom2, hits give low values 1 | S. cerevisiae deletion strains, locus YLR384C, strain iki3, hits give low values 0.981 | S. cerevisiae deletion strains, locus YLR418C, strain cdc73, hits give low values 1.09 | S. cerevisiae deletion strains, locus YML016C, strain PPZ1, hits give low values 1.01 | S. cerevisiae deletion strains, locus YML032C, strain rad52, hits give low values 1.03 | S. cerevisiae deletion strains, locus YML120C, strain ndi1, hits give low values 0.966 | S. cerevisiae deletion strains, locus YML124C, strain tub3, hits give low values 1.02 | S. cerevisiae deletion strains, locus YMR058W, strain fet3, hits give low values 1 | S. cerevisiae deletion strains, locus YMR078C, strain ctf18, hits give low values 1.02 | S. cerevisiae deletion strains, locus YMR125W, strain sto1, hits give low values 0.996 | S. cerevisiae deletion strains, locus YMR129W, hits give low values 0.988 | S. cerevisiae deletion strains, locus YMR205C, strain PFK2, hits give low values 0.963 | S. cerevisiae deletion strains, locus YMR223W, strain ubp8, hits give low values 1.05 | S. cerevisiae deletion strains, locus YMR231W, strain pep5, hits give low values 1 | S. cerevisiae deletion strains, locus YMR307W, strain GAS1, hits give low values 1.05 | S. cerevisiae deletion strains, locus YNL067W, strain RPL9B, hits give low values 1.01 | S. cerevisiae deletion strains, locus YNL071W, strain lat1, hits give low values 0.996 | S. cerevisiae deletion strains, locus YNL128W, strain TEP1, hits give low values 1.03 | S. cerevisiae deletion strains, locus YNL183C, strain NPR1, hits give low values 0.955 | S. cerevisiae deletion strains, locus YNL209W, strain ssb2, hits give low values 0.994 | S. cerevisiae deletion strains, locus YNL233W, strain BNI4, hits give low values 1.01 | S. cerevisiae deletion strains, locus YNL248C, strain rpa49, hits give low values 1.01 | S. cerevisiae deletion strains, locus YNL250W, strain rad50, hits give low values 1.05 | S. cerevisiae deletion strains, locus YNL271C, strain bni1, hits give low values 1.01 | S. cerevisiae deletion strains, locus YNL298W, strain CLA4, hits give low values 1.03 | S. cerevisiae deletion strains, locus YNL307C, strain MCK1, hits give low values 1.02 | S. cerevisiae deletion strains, locus YNL322C, strain KRE1 (second series), hits give low values 0.979 | S. cerevisiae deletion strains, locus YNR049C, strain mso1, hits give low values 0.981 | S. cerevisiae deletion strains, locus YNR052C, strain pop2, hits give low values 1.02 | S. cerevisiae deletion strains, locus YOL006C, strain TOP1, hits give low values 1.01 | S. cerevisiae deletion strains, locus YOL012C, strain htz1 1.04 | S. cerevisiae deletion strains, locus YOL147C, strain pex11, hits give low values 1.02 | S. cerevisiae deletion strains, locus YOR001W, strain rrp6, hits give low values 1.01 | S. cerevisiae deletion strains, locus YOR061W, strain CKA2, hits give low values 1.01 | S. cerevisiae deletion strains, locus YOR069W, strain VPS5, hits give low values 1.01 | S. cerevisiae deletion strains, locus YOR070C, strain gyp1, hits give low values 1 | S. cerevisiae deletion strains, locus YOR080W, strain dia2, hits give low values 0.994 | S. cerevisiae deletion strains, locus YOR083W, strain WHI5, hits give low values 0.977 | S. cerevisiae deletion strains, locus YOR106W, strain vam3, hits give low values 1 | S. cerevisiae deletion strains, locus YOR136W, strain idh2, hits give low values 1.02 | S. cerevisiae deletion strains, locus YOR144C, strain elg1, hits give low values 1.02 | S. cerevisiae deletion strains, locus YOR184W, strain ser1, hits give low values 1.03 | S. cerevisiae deletion strains, locus YOR265W, strain rbl2, hits give low values 0.994 | S. cerevisiae deletion strains, locus YOR270C, strain vph1, hits give low values 1.02 | S. cerevisiae deletion strains, locus YOR290C, strain snf2, hits give low values 0.939 | S. cerevisiae deletion strains, locus YOR316C, strain cot1, hits give low values 1.01 | S. cerevisiae deletion strains, locus YPL051W, strain arl3, hits give low values 0.985 | S. cerevisiae deletion strains, locus YPL078C, strain atp4, hits give low values 0.979 | S. cerevisiae deletion strains, locus YPL106C, strain sse1, hits give low values 0.949 | S. cerevisiae deletion strains, locus YPL240C, strain hsp82, hits give low values 1 | S. cerevisiae deletion strains, locus YPL256C, strain CLN2, hits give low values 0.938 | S. cerevisiae deletion strains, locus YPR119W, strain clb2, hits give low values 1.02 | S. cerevisiae deletion strains, locus YPR141C, strain kar3, hits give low values 1.02 | S. cerevisiae deletion strains, locus YPR163C, strain tif3, hits give low values 1.01 | S. cerevisiae deletion strains, locus YPR167C, strain met16, hits give low values 1.02 | S. cerevisiae deletion strains, strain wtn01, hits give low values 1.05 | S. cerevisiae strains, strain wild type, hits give low values 1.02
active: S. cerevisiae deletion strains, locus YOR231W, strain MKK1, hits give low values 0.837
